Source: the supplement of paper PMC10849652
The full data set covers some 7,900 targets. This sample favours those with a hit. About 0.6% of all pairs of compound and target were hits. Unmarked numbers belong to inactive results.

Columns and labels:
Test in all cases: log2 fold change, soluble protein after heating vs DMSO (PISA); higher = thermal stabilisation; K562 cells, 10 uM, 30 min; active = over 0.2 and 3.5 SD of the protein, either way, in both replicates (recomputed)
[1] = compound: NC(=O)Nc1cc(-c2cccc(F)c2)sc1C(=O)N[C@H]1CCCNC1
Method in brief: (§1)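 Soluble protein was quantified by TMTpro 16plex LC-MS/MS after channel sums were equalised. It was obtained as the supernatant after 21,000xg for 90 min from pooled aliquots of K562 cells (2×10^6 cells/mL, 10 μM compound, 30 min) heated for 3 min across 48°C-58°C and extracted in PBS with 0.5% NP-40 at 4°C. Thermal stability values are relative to control samples and come from duplicates. They are given as log2 fold changes.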

[2] = compound: NC(=O)c1cnc(N[C@@H]2CCCC[C@@H]2N)nc1Nc1cccc(-n2nccn2)c1
Method in brief: as §1

[3] = compound: NC1(c2ccc(-c3nc4ccn5c(=O)[nH]nc5c4cc3-c3ccccc3)cc2)CCC1
Method in brief: as §1

[4] = compound: NCC(=O)Nc1ccc(-n2nc(C(F)(F)F)cc2-c2ccc3c(ccc4ccccc43)c2)cc1
Method in brief: as §1

entinostat = compound: Nc1ccccc1NC(=O)c1ccc(CNC(=O)OCc2cccnc2)cc1 [entinostat]
Method in brief: as §1

vorinostat = compound: O=C(CCCCCCC(=O)Nc1ccccc1)NO [vorinostat]
Method in brief: as §1

citarinostat = compound: O=C(CCCCCCNC(=O)c1cnc(N(c2ccccc2)c2ccccc2Cl)nc1)NO [citarinostat]
Method in brief: as §1

silmitasertib = compound: O=C(O)c1ccc2c(c1)nc(Nc1cccc(Cl)c1)c1ccncc12 [silmitasertib]
Method in brief: as §1

[5] = compound: O=C1NC(=O)C(c2cnc3ccccn23)=C1c1cn2c3c(cc(F)cc13)CN(C(=O)N1CCCCC1)CC2
Method in brief: as §1

[6] = compound: c1cc(OCCN2CCCCC2)cc(-c2n[nH]c3ccc(-c4nnc[nH]4)cc23)c1
Method in brief: as §1

entospletinib = compound: c1cn2cc(-c3ccc4cn[nH]c4c3)nc(Nc3ccc(N4CCOCC4)cc3)c2n1 [entospletinib]
Method in brief: as §1

Chain of UniProt Q8IWB1 (Q8IWB1 whole entry, looked up): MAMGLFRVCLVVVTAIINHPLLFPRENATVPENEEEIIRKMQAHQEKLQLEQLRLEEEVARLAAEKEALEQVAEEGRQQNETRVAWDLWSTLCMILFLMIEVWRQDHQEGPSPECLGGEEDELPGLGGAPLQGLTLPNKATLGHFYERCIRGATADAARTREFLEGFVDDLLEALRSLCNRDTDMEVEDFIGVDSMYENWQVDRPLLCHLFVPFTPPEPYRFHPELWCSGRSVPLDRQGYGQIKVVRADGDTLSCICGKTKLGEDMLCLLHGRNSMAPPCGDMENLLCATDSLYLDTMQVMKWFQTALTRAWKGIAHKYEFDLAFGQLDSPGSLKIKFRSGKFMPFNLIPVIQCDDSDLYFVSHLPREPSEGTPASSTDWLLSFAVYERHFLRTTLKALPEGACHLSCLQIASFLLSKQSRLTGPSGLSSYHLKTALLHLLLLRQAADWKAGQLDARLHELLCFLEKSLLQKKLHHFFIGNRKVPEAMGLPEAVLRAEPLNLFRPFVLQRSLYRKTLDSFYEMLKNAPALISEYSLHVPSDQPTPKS
Chain of UniProt Q9NQG6 (Q9NQG6 whole entry, looked up): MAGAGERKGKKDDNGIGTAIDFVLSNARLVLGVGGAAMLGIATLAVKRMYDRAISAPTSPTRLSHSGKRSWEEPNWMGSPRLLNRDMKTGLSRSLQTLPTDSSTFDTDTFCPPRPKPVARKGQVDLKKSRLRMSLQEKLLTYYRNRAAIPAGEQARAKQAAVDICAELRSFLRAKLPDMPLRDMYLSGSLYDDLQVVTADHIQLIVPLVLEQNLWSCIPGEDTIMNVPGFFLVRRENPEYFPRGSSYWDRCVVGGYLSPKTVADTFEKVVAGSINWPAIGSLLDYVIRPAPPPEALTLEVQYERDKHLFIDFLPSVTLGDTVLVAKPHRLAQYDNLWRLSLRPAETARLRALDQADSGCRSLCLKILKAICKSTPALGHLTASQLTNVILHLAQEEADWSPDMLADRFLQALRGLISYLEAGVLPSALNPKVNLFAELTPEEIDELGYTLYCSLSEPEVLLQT
Chain of UniProt Q14681 (Q14681 whole entry, looked up): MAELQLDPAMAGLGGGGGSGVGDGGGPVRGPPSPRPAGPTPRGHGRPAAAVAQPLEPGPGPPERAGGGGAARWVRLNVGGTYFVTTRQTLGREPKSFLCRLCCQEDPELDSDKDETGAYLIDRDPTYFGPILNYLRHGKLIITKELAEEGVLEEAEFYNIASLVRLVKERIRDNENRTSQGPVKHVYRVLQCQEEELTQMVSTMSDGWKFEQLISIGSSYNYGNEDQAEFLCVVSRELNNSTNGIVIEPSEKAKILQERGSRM
Chain of UniProt Q13257 (Q13257 whole entry, looked up): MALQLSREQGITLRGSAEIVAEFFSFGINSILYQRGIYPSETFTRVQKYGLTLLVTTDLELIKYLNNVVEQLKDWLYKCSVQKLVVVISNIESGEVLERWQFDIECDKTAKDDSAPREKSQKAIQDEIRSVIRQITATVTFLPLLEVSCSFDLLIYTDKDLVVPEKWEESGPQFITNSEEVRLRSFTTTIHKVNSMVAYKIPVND
Chain of UniProt Q13418 (Q13418 whole entry, looked up): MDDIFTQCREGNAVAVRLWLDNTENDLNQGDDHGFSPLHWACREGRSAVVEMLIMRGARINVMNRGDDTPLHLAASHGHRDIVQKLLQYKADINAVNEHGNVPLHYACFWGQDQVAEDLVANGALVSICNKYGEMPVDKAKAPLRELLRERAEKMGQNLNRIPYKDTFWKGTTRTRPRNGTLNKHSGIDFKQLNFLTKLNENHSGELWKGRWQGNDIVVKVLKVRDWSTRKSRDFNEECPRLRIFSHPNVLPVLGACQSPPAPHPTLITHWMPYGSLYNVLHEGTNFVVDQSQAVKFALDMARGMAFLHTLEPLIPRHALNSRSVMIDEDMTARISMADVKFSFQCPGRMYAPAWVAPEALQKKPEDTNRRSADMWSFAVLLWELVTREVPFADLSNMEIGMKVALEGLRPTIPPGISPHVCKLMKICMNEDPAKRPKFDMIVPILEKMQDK
Chain of UniProt Q9BY66 (Q9BY66 whole entry, looked up): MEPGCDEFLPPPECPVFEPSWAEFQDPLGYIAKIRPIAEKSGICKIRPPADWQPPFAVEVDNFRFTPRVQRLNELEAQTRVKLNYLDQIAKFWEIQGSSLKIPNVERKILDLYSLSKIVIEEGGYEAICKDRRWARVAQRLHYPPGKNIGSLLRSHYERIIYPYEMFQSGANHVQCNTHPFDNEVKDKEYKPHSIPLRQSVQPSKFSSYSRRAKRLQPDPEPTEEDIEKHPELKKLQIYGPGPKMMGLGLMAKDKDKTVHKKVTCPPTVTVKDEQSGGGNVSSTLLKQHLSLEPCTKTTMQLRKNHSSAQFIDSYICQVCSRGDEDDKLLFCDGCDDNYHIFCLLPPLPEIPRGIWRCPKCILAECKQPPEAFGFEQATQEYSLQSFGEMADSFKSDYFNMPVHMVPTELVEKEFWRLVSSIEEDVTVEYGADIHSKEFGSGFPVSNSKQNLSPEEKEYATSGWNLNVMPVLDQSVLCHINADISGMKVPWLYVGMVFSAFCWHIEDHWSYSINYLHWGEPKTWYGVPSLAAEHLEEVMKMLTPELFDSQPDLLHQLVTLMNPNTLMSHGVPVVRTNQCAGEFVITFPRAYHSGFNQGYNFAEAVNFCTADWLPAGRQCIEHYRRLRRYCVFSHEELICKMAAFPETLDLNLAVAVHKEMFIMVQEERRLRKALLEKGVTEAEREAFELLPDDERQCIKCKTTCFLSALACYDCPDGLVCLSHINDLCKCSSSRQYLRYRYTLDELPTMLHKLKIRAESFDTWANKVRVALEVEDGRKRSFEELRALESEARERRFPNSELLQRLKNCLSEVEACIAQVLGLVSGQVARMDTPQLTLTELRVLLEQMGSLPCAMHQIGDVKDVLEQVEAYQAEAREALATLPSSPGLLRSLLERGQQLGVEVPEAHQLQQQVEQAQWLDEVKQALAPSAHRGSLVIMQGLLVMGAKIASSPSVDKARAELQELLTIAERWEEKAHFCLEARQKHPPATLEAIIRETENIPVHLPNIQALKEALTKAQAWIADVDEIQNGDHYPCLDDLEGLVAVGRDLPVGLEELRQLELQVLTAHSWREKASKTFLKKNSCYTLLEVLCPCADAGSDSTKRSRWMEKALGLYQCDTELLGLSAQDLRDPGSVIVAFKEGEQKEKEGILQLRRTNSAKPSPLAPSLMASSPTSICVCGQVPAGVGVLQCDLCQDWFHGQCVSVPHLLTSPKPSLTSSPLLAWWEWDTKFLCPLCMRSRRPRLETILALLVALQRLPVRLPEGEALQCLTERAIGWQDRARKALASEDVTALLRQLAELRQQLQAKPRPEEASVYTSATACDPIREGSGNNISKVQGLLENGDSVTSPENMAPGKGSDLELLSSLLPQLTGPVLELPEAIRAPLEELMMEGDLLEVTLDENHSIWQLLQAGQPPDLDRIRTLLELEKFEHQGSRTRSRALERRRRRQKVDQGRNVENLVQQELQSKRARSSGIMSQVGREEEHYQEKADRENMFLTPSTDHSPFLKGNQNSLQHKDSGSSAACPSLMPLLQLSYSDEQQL
Chain of UniProt Q9BPX6 (Q9BPX6 whole entry, looked up): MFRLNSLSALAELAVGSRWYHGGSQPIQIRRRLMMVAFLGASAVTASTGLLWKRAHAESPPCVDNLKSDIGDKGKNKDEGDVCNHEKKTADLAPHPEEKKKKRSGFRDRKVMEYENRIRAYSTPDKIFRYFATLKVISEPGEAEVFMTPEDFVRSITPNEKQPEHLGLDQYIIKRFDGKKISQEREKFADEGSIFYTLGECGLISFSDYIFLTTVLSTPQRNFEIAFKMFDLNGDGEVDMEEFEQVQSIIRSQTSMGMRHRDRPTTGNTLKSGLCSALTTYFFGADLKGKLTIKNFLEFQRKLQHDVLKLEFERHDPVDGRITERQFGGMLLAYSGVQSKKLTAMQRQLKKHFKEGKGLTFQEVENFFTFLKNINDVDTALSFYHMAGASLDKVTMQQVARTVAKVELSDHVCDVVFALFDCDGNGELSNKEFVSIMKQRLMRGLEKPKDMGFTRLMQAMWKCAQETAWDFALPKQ
Chain of UniProt Q13123 (Q13123 whole entry, looked up): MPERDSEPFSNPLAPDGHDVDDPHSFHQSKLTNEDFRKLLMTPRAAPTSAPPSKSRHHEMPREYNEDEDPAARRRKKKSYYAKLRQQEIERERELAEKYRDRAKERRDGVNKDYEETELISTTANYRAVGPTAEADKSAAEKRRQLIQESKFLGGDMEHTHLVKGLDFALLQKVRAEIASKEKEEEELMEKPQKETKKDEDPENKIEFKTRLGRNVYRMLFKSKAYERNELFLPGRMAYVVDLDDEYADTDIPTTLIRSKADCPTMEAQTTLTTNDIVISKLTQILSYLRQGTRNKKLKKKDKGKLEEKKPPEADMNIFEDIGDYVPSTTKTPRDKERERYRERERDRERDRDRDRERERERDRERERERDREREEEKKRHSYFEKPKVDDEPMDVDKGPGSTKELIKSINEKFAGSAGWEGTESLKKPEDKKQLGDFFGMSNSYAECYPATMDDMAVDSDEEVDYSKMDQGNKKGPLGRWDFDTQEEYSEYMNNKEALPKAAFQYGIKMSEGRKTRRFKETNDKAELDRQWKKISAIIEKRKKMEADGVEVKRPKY
Chain of UniProt Q9NQ29 (Q9NQ29 whole entry, looked up): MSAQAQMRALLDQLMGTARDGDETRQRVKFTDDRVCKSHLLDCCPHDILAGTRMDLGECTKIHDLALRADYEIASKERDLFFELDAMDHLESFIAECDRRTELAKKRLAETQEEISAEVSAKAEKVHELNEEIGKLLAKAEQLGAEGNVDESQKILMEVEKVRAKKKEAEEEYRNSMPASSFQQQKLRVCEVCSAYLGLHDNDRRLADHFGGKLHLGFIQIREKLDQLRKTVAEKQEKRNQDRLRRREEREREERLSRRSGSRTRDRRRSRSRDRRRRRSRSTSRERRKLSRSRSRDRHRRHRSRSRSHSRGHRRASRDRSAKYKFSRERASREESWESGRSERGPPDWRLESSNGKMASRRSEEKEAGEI

| Target | log2 fold change [1] | log2 fold change [2] | log2 fold change [3] | log2 fold change [4] | log2 fold change (entinostat) | log2 fold change (vorinostat) | log2 fold change (citarinostat) | log2 fold change (silmitasertib) | log2 fold change [5] | log2 fold change [6] | log2 fold change (entospletinib) |
| --- | --- | --- | --- | --- | --- | --- | --- | --- | --- | --- | --- |
| KIF1B isoform 4 (UniProt O60333) | 0.043 | -0.059 | -0.16 | -0.03 | 0.011 | 0.063 | 0.054 | 0.009 | -0.037 | -0.062 | -0.013 |
| LEO1 (UniProt Q8WVC0) | 0.003 | -0.06 | -0.028 | -0.11 | 0.005 | 0.088 | 0.009 | 0.068 | -0.153 | -0.055 | -0.094 |
| KIF13A (UniProt Q9H1H9) | -0.049 | -0.008 | -0.078 | -0.064 | 0.04 | -0.178 | -0.041 | 0 | -0.005 | -0.061 | 0.066 |
| MAP3K20 (UniProt Q9NYL2) | -0.008 | 0.035 | -0.012 | -0.03 | 0.019 | 0 | 0.002 | 0.031 | 0.026 | -0.09 | -0.007 |
| MIA2 (UniProt Q96PC5) | 0.03 | -0.03 | 0.06 | -0.032 | -0.009 | 0.009 | 0.059 | 0.083 | -0.045 | -0.058 | -0.012 |
| LTO1 (UniProt Q8WV07) | -0.077 | 0.009 | -0.011 | 0.094 | -0.097 | 0.005 | 0.044 | 0.158 | -0.015 | -0.126 | -0.047 |
| MAD2L1 (UniProt Q13257) | -0.013 | -0.09 | -0.193 | -0.124 | 0.036 | 0.021 | 0.014 | 0.072 | -0.032 | 0.006 | 0.064 |
| LEMD3 (UniProt Q9Y2U8) | -0.206 | -0.029 | -0.142 | -0.116 | -0.017 | 0.035 | 0.053 | -0.068 | -0.077 | 0.057 | -0.031 |
| MAPKAPK3 (UniProt Q16644) | 0.147 | -0.024 | -0.125 | -0.052 | -0.068 | -0.006 | -0.012 | 0.18 | -0.141 | 0.05 | 0.001 |
| ITPRIP (UniProt Q8IWB1) | -0.041 | -0.031 | -0.373 (active) | -0.021 | -0.01 | -0.08 | -0.076 | -0.009 | 0.019 | -0.06 | -0.005 |
| KCTD10 (UniProt Q9H3F6) | 0.065 | 0.226 | 0.028 | 0.077 | -0.014 | -0.001 | -0.05 | -0.042 | -0.088 | -0.025 | 0.047 |
| LUC7L (UniProt Q9NQ29) | -0.061 | 0.011 | 0.17 | -0.043 | -0.01 | -0.058 | -0.052 | -0.006 | 0.133 | -0.095 | 0.083 |
| MICU2 (UniProt Q8IYU8) | -0.095 | -0.075 | -0.121 | -0.006 | -0.014 | 0.073 | 0.042 | 0.076 | 0.04 | -0.141 | 0.019 |
| KNTC1 (UniProt P50748) | -0.037 | -0.1 | -0.193 | -0.046 | 0.049 | 0.029 | 0.037 | 0.077 | 0.013 | -0.004 | 0 |
| KIFBP (UniProt Q96EK5) | 0.002 | -0.166 | -0.117 | -0.091 | 0.059 | 0.088 | 0.043 | -0.02 | 0.024 | -0.056 | -0.098 |
| MFGE8 (UniProt Q08431) | -0.163 | -0.058 | 0.049 | 0.125 | -0.082 | 0.03 | -0.036 | 0.117 | 0.007 | -0.029 | 0.065 |
| MICU1 isoform 3 (UniProt Q9BPX6) | -0.048 | -0.022 | -0.012 | 0.039 | 0.016 | 0.017 | 0.053 | 0.117 | 0.027 | -0.085 | 0.049 |
| IPO13 (UniProt O94829) | 0.051 | -0.101 | -0.206 | -0.112 | 0.012 | 0.138 | 0.067 | 0.081 | -0.046 | -0.175 | 0.106 |
| KDM5D isoform 3 (UniProt Q9BY66) | -0.038 | -0.012 | -0.134 | -0.025 | 0.135 | 0.006 | 0.198 | 0.176 | 0 | -0.096 | -0.056 |
| IK (UniProt Q13123) | -0.016 | 0.119 | 0.06 | -0.08 | 0.008 | 0.026 | -0.235 | 0.132 | 0.017 | -0.078 | 0.015 |
| MIEF1 (UniProt Q9NQG6) | -0.001 | -0.14 | -0.215 | -0.034 | 0.056 | 0.019 | 0.073 | 0.006 | 0.031 | -0.01 | 0.032 |
| MARCKSL1 (UniProt P49006) | -0.02 | 0.028 | -0.01 | 0.002 | 0.075 | -0.062 | 0.162 | -0.115 | -0.035 | 0.089 | -0.005 |
| LMNA (UniProt P02545) | 0.205 | -0.013 | 0.024 | 0.047 | -0.004 | -0.026 | 0.039 | 0.015 | -0.075 | -0.068 | -0.025 |
| KCTD2 (UniProt Q14681) | -0.524 | -0.195 | 0.032 | -0.119 | -0.35 | -0.543 | -0.274 | 0.119 | -0.121 | -0.204 | 0.139 |
| IPO7 (UniProt O95373) | 0.024 | -0.099 | -0.145 | -0.069 | 0.036 | 0.055 | 0.056 | 0.015 | -0.004 | -0.09 | 0.027 |
| ILK (UniProt Q13418) | -0.236 | -0.125 | -0.07 | -0.095 | -0.149 | 0.083 | -0.006 | -0.003 | -0.036 | -0.048 | 0.074 |
| IGFBP2 (UniProt P18065) | 0.026 | -0.043 | -0.242 | -0.037 | 0.04 | 0.351 | -0.068 | 0.267 | -0.143 | 0.064 | 0.092 |
| LMNB2 (UniProt Q03252) | 0.079 | -0.077 | 0.068 | -0.09 | -0.006 | -0.047 | 0.015 | 0.018 | -0.101 | -0.07 | -0.082 |
